Assay [1] can be described thus: ATG_CMV_CIS: Attagene CIS-FACTORIAL HepG2 Assay for human CMV (Internal Marker) (AID 2282928).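 Further: endpoint acts as a background internal control marker rather than a target.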 The note with it: HepG2 CMV promoter reporter, transcription factor profiling; actives raise or lower the signal. Summed up:
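Endogenous transcription factor activity read in HepG2 via transfected cis-promoter reporter units. After 24 h dosing, reporter mRNA measured by RT-PCR/capillary electrophoresis; gain or loss of signal fit relative to DMSO.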

Assay [2] can be described thus: ATG_DR4_LXR_CIS: Attagene CIS-FACTORIAL HepG2 Assay for human Liver X Receptor (LXR), DR4 submotif (AID 2282929). The note with it: HepG2 Attagene DR4 cis-reporter, mRNA transcription; actives raise or lower the signal. An outline of the steps:
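After transient transfection with multiplexed cis-promoter reporter units, HepG2 cells received test chemicals for 24 h. Reporter mRNA induction, detected by fluorescence after RT-PCR and capillary electrophoresis, was scored relative to DMSO.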

Assay [3] in a line: ATG_AP_2_CIS: Attagene CIS-FACTORIAL HepG2 Assay for human Activator Protein 2 (AP-2) (AID 2282932). Particulars: HepG2 AP-2 cis-reporter, Attagene transcription factor profiling; actives raise or lower the signal. An outline of the steps: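 HepG2, transient MRTU transfection, cis-regulated reporters; 24 h compound exposure; RNA isolated, RT-PCR, 6-FAM labelling, HpaI digest, CE fluorescence. DMSO = negative control/baseline, bidirectional fit.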

The target in assay [4] is Transcription factor E2F1 (Homo sapiens) (UniProt Q01094). In words: ATG_E2F_CIS: Attagene CIS-FACTORIAL HepG2 Assay for human E2F Transcription Factor 1 (AID 2282935). Particulars: HepG2 Attagene cis-reporter, E2F reporter RNA transcripts; actives raise or lower the signal. Summed up: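 Cis-element reporter mRNA induction in transiently transfected HepG2, 24 h exposure. Activity fitted in both directions relative to DMSO negative control.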
Chain of Transcription factor E2F1 (Homo sapiens) (Q01094 whole entry, looked up): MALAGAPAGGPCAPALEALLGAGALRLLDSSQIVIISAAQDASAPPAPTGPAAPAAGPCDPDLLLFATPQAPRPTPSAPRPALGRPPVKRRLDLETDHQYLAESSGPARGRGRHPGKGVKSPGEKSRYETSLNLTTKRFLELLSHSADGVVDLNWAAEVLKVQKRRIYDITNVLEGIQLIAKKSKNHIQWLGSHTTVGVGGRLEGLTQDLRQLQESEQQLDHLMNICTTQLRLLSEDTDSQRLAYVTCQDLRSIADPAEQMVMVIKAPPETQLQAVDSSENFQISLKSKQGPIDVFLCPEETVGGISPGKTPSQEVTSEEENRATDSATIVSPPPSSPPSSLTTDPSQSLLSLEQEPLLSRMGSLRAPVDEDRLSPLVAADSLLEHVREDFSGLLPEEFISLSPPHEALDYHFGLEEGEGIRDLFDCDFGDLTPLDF

A short description of assay [5]: ATG_M_61_CIS: Attagene CIS-FACTORIAL HepG2 Assay for M61 Transcription Factor (Internal Marker) (AID 2282937). The note with it: HepG2 Attagene CIS-FACTORIAL M61 internal marker reporter; actives raise or lower the signal. Summed up: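 Using transiently transfected HepG2 liver cells, reporter transcript levels were assessed 24 h post-dosing by RT-PCR and capillary electrophoresis. Changes in either direction were fitted relative to DMSO controls.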

Assay [6] is described as follows: ATG_EGR_CIS: Attagene CIS-FACTORIAL HepG2 Assay for human Early Growth Response 1 (EGR1) (AID 2282938). The note with it: HepG2 Attagene CIS-FACTORIAL EGR reporter mRNA; actives raise or lower the signal. Summed up: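 Fluorescent capillary-electrophoresis signal of reporter cDNA fragments serves as read-out. HepG2 cells bear transiently transfected cis-promoter reporter units and are exposed 24 h; gain- or loss-of-signal is fitted against DMSO.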

Assay [7] can be described thus: ATG_Ets_CIS: Attagene CIS-FACTORIAL HepG2 Assay for human Erythroblast Transformation Specific (ETS) (AID 2282941). Particulars: HepG2 ETS cis-reporter transcription, actives raise or lower the signal. An outline of the steps:
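Steps: transfect HepG2 with multiple reporter units; treat compound 24 h; isolate RNA, DNase-treat, reverse-transcribe; PCR-amplify, label with 6-FAM, digest with HpaI; separate by capillary electrophoresis. Activity fitted both directions versus DMSO.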

The target of assay [8] is Hepatocyte nuclear factor 3-beta (Homo sapiens) (UniProt Q9Y261). Nature of the assay: ATG_FoxA2_CIS: Attagene CIS-FACTORIAL HepG2 Assay for human Forkhead box A2 (FOXA2) (AID 2282942). Particulars: HepG2 cis-reporter transcription factor activity, 24 h; actives raise or lower the signal. Summed up:
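Fluorescence signal of reporter cDNA fragments, separated by capillary electrophoresis, reflects endogenous transcription factor activity in transfected HepG2 after 24 h. Both increases and decreases fitted against DMSO.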

Assay [9] can be described thus: ATG_FoxO_CIS: Attagene CIS-FACTORIAL HepG2 Assay for human Forkhead box O (FoxO) (AID 2282943). Particulars: HepG2 Attagene cis-reporter, FoxO element, mRNA; actives raise or lower the signal. An outline of the steps:
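Human hepatoma HepG2 cells carry transiently introduced reporter transcription units controlled by cis promoter elements. Chemical treatment lasted 24 h, and mRNA signal was compared with DMSO.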

Assay [10] in a line: ATG_GATA_CIS: Attagene CIS-FACTORIAL HepG2 Assay for human GATA Binding Protein (AID 2282944). The note with it: HepG2 GATA cis-element reporter, Attagene multiplex mRNA; actives raise or lower the signal. An outline of the steps:
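Measures endogenous transcription factor-driven reporter mRNA in HepG2 cells transiently carrying cis-regulated constructs. 24 h dosing; RNA via oligo(dT) reverse transcription, PCR, HpaI digestion, capillary electrophoresis; fitted relative to DMSO.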

Assay [11] can be described thus: ATG_ISRE_CIS: Attagene CIS-FACTORIAL HepG2 Assay for human Interferon Regulatory Factor 1 (IRF1) binding to an Interferon-Stimulated Response Element (ISRE) (AID 2282948). Particulars: HepG2 ISRE cis-reporter (Attagene), mRNA transcription readout; actives raise or lower the signal. An outline of the steps:
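Transfected HepG2 (multiple reporter transcription units, cis elements) dosed 24 h. RNA → oligo(dT) RT → PCR → 6-FAM primer extension → HpaI → CE. DMSO = negative control/baseline.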

A short description of assay [12]: ATG_M_32_CIS: Attagene CIS-FACTORIAL HepG2 Assay for M32 Transcription Factor (Internal Marker) (AID 2282949).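 Further: background control marker of the multiplexed CIS panel rather than a real target.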 The note with it: HepG2 Attagene cis-factorial M32 reporter, mRNA; actives raise or lower the signal. Summed up: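 Fluorescent capillary electrophoresis peaks of HpaI-digested, FAM-labelled RT-PCR reporter products give the signal. Source: transiently transfected human liver HepG2 cells, 24 h after chemical dosing; bidirectional fitting against DMSO.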

A short description of assay [13]: ATG_MRE_CIS: Attagene CIS-FACTORIAL HepG2 Assay for human Metal Responsive Element (MRE) (AID 2282954). Particulars: HepG2 MRE cis-reporter transcription, Attagene multiplex; actives raise or lower the signal. Summed up:
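Transient MRTU transfection of HepG2 (FuGene 6); 24 h dosing; total RNA → oligo(dT) RT, PCR, 6-FAM primer extension, HpaI cut, CE. Bidirectional fit vs DMSO.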

Assay [14] has as its target Paired box protein Pax-6 (Homo sapiens) (UniProt P26367). Nature of the assay: ATG_Pax6_CIS: Attagene CIS-FACTORIAL HepG2 Assay for human Paired Box 6 (PAX6) (AID 2282956). The note with it: HepG2 CIS-FACTORIAL PAX6 reporter transcription, RNA readout; actives raise or lower the signal. Summed up:
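Transient MRTU transfection of HepG2 → compound exposure 24 h → TriZol RNA, oligo(dT) RT → PCR, 6-FAM primer extension, HpaI cut → capillary electrophoresis; activity fitted both directions against DMSO.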

Assay [15] in a line: ATG_PXRE_CIS: Attagene CIS-FACTORIAL HepG2 Assay for human Pregnane X Receptor Element (PXRE) (AID 2282957). The note with it: HepG2 Attagene CIS-FACTORIAL PXRE reporter, mRNA; actives raise or lower the signal. An outline of the steps:
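Cis-element reporter mRNA in human hepatoma HepG2 cells is measured 24 h post-dosing by RT-PCR, primer-extension labeling and capillary electrophoresis; gain or loss of signal is fitted relative to DMSO.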

The nature of assay [16]: ATG_Sox_CIS: Attagene CIS-FACTORIAL HepG2 Assay for human SRY-box transcription factor (SOX) (AID 2282960). Particulars: HepG2 Attagene cis-factorial SOX reporter, mRNA; actives raise or lower the signal. Summed up: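 Using transiently transfected HepG2 cells, reporter transcription driven by cis elements was assessed 24 h after dosing. Signal was fluorescence of capillary-separated RT-PCR products, with DMSO defining baseline activity.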

The nature of assay [17]: ATG_SREBP_CIS: Attagene CIS-FACTORIAL HepG2 Assay for human Sterol Regulatory Element Binding (SREBP) (AID 2282962). The note with it: HepG2 Attagene cis-factorial SREBP reporter, mRNA; actives raise or lower the signal. Summed up:
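Transfected HepG2 (cis-regulated reporter library, endogenous TFs) → compound 24 h → total RNA → oligo(dT) RT → reporter-specific PCR → FAM primer extension, HpaI cut → CE fluorescence. Fit bidirectional vs DMSO.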

Assay [18] can be described thus: ATG_TCF_b_cat_CIS: Attagene CIS-FACTORIAL HepG2 Assay for human T-Cell-Factor with beta-catenin (TCF/b-cat) (AID 2282965). Particulars: HepG2 TCF/beta-catenin cis-reporter transcription, actives raise or lower the signal. An outline of the steps:
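Measured: reporter mRNA in HepG2 transiently transfected with cis-promoter reporter units, 24 h after chemical addition. Fitting was bidirectional, DMSO as negative control.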

Assay [19] can be described thus: ATG_TAL_CIS: Attagene CIS-FACTORIAL HepG2 Assay for human TAL Basal Promoter (AID 2282966).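 Further: background control endpoint measuring basal TAL promoter reporter mRNA not a specific factor.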 The note with it: HepG2 Attagene cis-factorial TAL promoter reporter; actives raise or lower the signal. Summed up: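 In this cell-based multiplex, HepG2 liver cells bearing cis-promoter reporter constructs are dosed for 24 hours. Total RNA is reverse-transcribed and amplified, labelled fragments are sized by capillary electrophoresis, and signal changes are fitted bidirectionally versus DMSO.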

Assay [20] in a line: ATG_TGFb_CIS: Attagene CIS-FACTORIAL HepG2 Assay for human Transforming Growth Factor (TGF) (AID 2282967). Particulars: HepG2 Attagene CIS TGFb reporter, mRNA transcription; actives raise or lower the signal. Summed up: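 After a 24-hour incubation with compound, transfected HepG2 cells were lysed for RNA; reporter cDNA was amplified, fluorescently end-labeled and separated by CE. DMSO served as baseline for bidirectional fits.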

Each structure is given as a SMILES string. The source made the active and inactive calls. How the source made its calls: active means hit-call score of the fitted dose curve at least 0.9, where 1 is the maximum; inactive means score below 0.9.

Chain of Hepatocyte nuclear factor 3-beta (Homo sapiens) (Q9Y261 whole entry, looked up, the tested form may be a part): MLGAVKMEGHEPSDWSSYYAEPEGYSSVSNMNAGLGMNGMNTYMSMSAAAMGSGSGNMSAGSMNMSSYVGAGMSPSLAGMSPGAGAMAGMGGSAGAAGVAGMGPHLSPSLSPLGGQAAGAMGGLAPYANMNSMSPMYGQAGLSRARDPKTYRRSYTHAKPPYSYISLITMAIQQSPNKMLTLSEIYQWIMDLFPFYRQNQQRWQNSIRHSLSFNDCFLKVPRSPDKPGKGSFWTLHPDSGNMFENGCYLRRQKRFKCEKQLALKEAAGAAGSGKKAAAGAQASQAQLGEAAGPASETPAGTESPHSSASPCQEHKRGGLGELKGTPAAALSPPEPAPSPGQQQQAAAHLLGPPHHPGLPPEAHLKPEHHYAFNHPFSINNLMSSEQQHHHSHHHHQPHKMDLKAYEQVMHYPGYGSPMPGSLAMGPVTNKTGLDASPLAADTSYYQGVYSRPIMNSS
Chain of Paired box protein Pax-6 (Homo sapiens) (P26367 whole entry, looked up): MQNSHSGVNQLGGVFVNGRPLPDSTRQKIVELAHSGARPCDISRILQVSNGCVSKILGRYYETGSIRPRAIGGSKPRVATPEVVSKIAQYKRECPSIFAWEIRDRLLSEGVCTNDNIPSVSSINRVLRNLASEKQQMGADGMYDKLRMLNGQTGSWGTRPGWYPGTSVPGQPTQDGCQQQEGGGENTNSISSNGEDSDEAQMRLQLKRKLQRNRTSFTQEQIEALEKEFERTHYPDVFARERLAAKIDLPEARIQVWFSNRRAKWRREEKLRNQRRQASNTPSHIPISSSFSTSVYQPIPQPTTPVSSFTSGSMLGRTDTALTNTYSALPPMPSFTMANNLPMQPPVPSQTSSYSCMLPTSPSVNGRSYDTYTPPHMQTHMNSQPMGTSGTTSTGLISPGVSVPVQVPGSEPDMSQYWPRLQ

Regarding `[CH3][Sn]([Cl])([Cl])[Cl]`, the molecule was called inactive in assay [1], in [2], in [3], in assay [4], in [5] and in assay [6]. Moreover, the result in assay [7], in [8], in [9], in assay [10], in assay [11] and in assay [12] was inactive. Moreover, the molecule was called inactive in [13], in assay [14], in assay [15], in assay [16], in assay [17] and in assay [18]. Moreover, the call in assay [19] and in [20] was inactive.
Consider `O=[N+]([O-])c1ccc(Cl)cc1`, for which the result in assay [1], in assay [2], in assay [3], in assay [4], in assay [5] and in assay [6] was inactive. Further, the call in assay [7], in assay [8], in [9], in assay [10], in assay [11] and in assay [12] was inactive. The molecule was classed as inactive in assay [13], in [14], in assay [15], in [16], in [17] and in [18]. For the same molecule, the result in assay [19] and in [20] was inactive.
Consider `CCC(C)c1cc(C(C)(C)C)cc(-n2nc3ccccc3n2)c1O` (stereo not given), for which the call in assay [1], in [3], in [4], in [5], in [6] and in assay [7] was inactive. Also, the molecule was classed as inactive in assay [8], in assay [9], in assay [10], in [11], in assay [12] and in assay [13]. For the same molecule, the call in [14], in [16], in assay [17], in assay [18], in assay [19] and in [20] was inactive. Also, the AC50 was 19.3 µM (active) in assay [2] and 4.36 µM (active) in [15].
Regarding `CN(C)CCC#N`, the molecule was classed as inactive in assay [1], in assay [2], in assay [3], in [4], in [5] and in assay [6]. Moreover, the outcome in [7], in assay [8], in [9], in [10], in [11] and in [12] was inactive. The molecule was classed as inactive in assay [13], in assay [14], in assay [15], in assay [16], in assay [17] and in [18]. The result in assay [19] and in assay [20] was inactive.
`CC(=O)/C=C/c1ccccc1`: the molecule was called inactive in assay [1], in assay [3], in assay [4], in [5], in assay [7] and in assay [8]. Further, the outcome in [9], in assay [10], in [12], in assay [17], in assay [18] and in assay [19] was inactive. Moreover, the molecule was classed as inactive in assay [20]. Besides, the AC50 is 78.1 µM (active) in assay [2]; 69.4 µM (active) in [6]; 100 µM (active) in assay [11]; 37.8 µM (active) in assay [13]; 69 µM (active) in assay [14]; 26.4 µM (active) in assay [15]. The AC50 in assay [16] is 56.4 µM (active).
For `Cc1cc(C)c(C2=C(OC(=O)CC(C)(C)C)C3(CCCC3)OC2=O)c(C)c1`, the call in [1], in [3], in assay [4], in assay [5], in [7] and in assay [8] was inactive. The call in [9], in [10], in assay [12], in [16], in assay [18] and in assay [19] was inactive. The outcome in [20] was inactive. Also, the AC50 in assay [2] was 28.5 µM (active); in assay [6], 104 µM (active); in assay [11] it was 168 µM (active); in assay [13], 76 µM (active); in assay [14], 104 µM (active); in [15], 7.83 µM (active). In addition, in [17], the AC50 is 166 µM (active).
With `c1ccc2c(c1)CCCC2`, the call in assay [1], in [2], in assay [3], in assay [4], in assay [5] and in assay [6] was inactive. Also, the molecule was called inactive in assay [7], in [8], in assay [9], in assay [10], in assay [11] and in assay [12]. Also, the molecule was classed as inactive in assay [13], in [14], in [15], in assay [16], in assay [17] and in assay [18]. For the same molecule, the outcome in [19] and in assay [20] was inactive.

The values are drawn from PubChem BioAssay (EPA / NIEHS).
